Assay outcomes from PubChem BioAssay.
The full list was thinned out, with hits kept by preference.
HIV RNase H inh-1 = HIV-1 RT RNase H inhibitors, primary screen, biochemical, fluorescence; Gag-Pol polyprotein (Human immunodeficiency virus type 1 group M subtype B (isolate …; RT-RNase H RNA/DNA duplex cleavage; inhibition, % at 10 µM; 65,000 tested, 1.9% active; in the data active = inhibition above about 50%
RmlCD inh mix = RmlC and RmlD coupled enzyme inhibitors, primary screen, biochemical, 384-well, compound mixtures, retest. RmlC/RmlD coupled enzyme inhibition, 384-well mixture HTS. inhibition, % at 5.5 µM. 110,000 tested, 0.39% active. AID 1532, 2009; in the data active = inhibition above about 30%, passing the limit was not always enough; inconclusive = no clear call, values can overlap the other calls
HIV RNase H inh-2 = HIV-1 RT RNase H inhibitors, retest, confirmation, biochemical | shares compounds with HIV RNase H inh-1 | inhibition, % at 10 µM | 1,000 tested, 39% active | Recombinant RT RNase H, fluorescent RNA/DNA duplex cleavage; in the data active = inhibition above about 48%; inconclusive = no clear call, values can overlap the other calls
An asterisk follows results filed as active; ? = inconclusive; · = not tested or not shown.

SMILES	HIV RNase H inh-1	RmlCD inh mix	HIV RNase H inh-2
COC(=O)c1nn(-c2ccccc2)c(Sc2ccc(Br)cc2)c1/C=N/O	·	-15	·
CCOC(=O)c1ccc(N=Cc2nc(-c3ccccc3)oc2OC(C)=O)cc1	75*	11	1
O=C(O)C1CC=CCC1C(=O)Nc1ccc2c(c1)OCCO2 (configuration not stated)	·	0	·
CC(C)C(CO)NC(=O)CC(=O)NC(CO)C(C)C (configuration not stated)	-5	3	·
CCCc1cc(=O)[nH]c(/N=C(/NC(=O)c2ccccc2)Nc2ccc3c(c2)OCCO3)n1	61*	9	48
CC(C)OC(=O)c1c(N)sc2c1CCCC2	87*	·	?
O=C(CCN1C(=O)c2ccccc2C1=O)Nc1ccc(-c2nc3ccccc3o2)cc1	88*	·	68*
COc1cc(-c2nn3c(-c4ccccn4)nnc3s2)cc(OC)c1OC	-11	-5	·
CN(C)c1ccc(C(=O)OCC(=O)NCC2CCCO2)cc1 (configuration not stated)	·	-5	·
O=C1CC(N2CCN(C/C=C/c3ccccc3)CC2)C(=O)N1Cc1cccs1 (configuration not stated)	5	-8	·
CCOC(=O)c1c(NC(=O)CNCCOC)sc2c1CCCC2	·	-10	·
CCOc1cc(C2C(C(=O)N3CCCCC3)=C(C)NC3=C2C(=O)CCC3)cc(Br)c1O (configuration not stated)	15	-4	·
Cc1nc(NC(=O)/C=C/c2ccccc2)sc1C(=O)Nc1ccc(Cl)cc1	·	-15	·
CCCN(CCC)S(=O)(=O)c1ccc(C(=O)Nc2nnc(CSC)o2)cc1	20	-3	·
Cc1sccc1C1C(C#N)=C(N)SC(N)=C1C#N	60*	·	2
COc1ccc(-c2ccc(-c3noc(-c4ccccc4)n3)c(OC)n2)cc1	2	-307	·
O=C(Nc1ccc2c(c1)oc1ccccc12)c1ccc2c(c1)OCO2	27	-6	·
CCOc1cc(-c2nc3ccccn3c2NCC2CCCO2)ccc1O (configuration not stated)	-8	14	·
COc1ccc(-c2nnc(SC(C)C(=O)Nc3c(C)n(C)n(-c4ccccc4)c3=O)o2)cc1 (configuration not stated)	·	-10	·
CC1Oc2ccccc2N(Cc2ccccc2F)C1=O (configuration not stated)	90*	-25	12
CCc1ccc(OCC(=O)Nc2ncc3c(n2)CC(C)(C)CC3=O)cc1	9	8	·
COc1cc(-c2nnc3sc(Cc4ccc(Cl)cc4)nn23)cc(OC)c1OC	56*	·	92*
Cc1ccccc1NC(=O)c1nc[nH]c1C(=O)NCc1ccccc1	-20	-40	·
Cc1ccc(-c2nnn(CC(=O)Nc3ccc4nn(-c5ccccc5)nc4c3)n2)o1	76*	·	?
CCN(Cc1ccccc1)S(=O)(=O)c1ccc(C(=O)Nc2nnc(-c3ccccc3OC)o2)cc1	78*	·	62*
SMILES	HIV RNase H inh-1	RmlCD inh mix	HIV RNase H inh-2
COc1ccc(C2(CNC(=O)CCC(=O)O)CCCC2)cc1OC	·	-9	·
CC(=O)CSc1nnc(-c2ccc(S(=O)(=O)N3CCC(C)CC3)cc2)o1	·	-2	·
N/C(=N\OC(=O)CCCCCN1C(=O)c2ccccc2C1=O)c1ccccc1	·	-9	·
COc1ccc(N2C(=O)C(Cl)=C(N3CCCC(C)C3)C2=O)cc1 (configuration not stated)	·	-10	·
COc1ccc(C2C(C#N)=C(N)SC(N)=C2C#N)cc1OC	30	10	·
COC(=O)c1ccc2c(c1)C(C)(C)C(/C=C/c1ccc(O)cc1)=[N+]2C	·	19	·
Cc1nnc(SCC(=O)Nc2sc3c(c2C(N)=O)CCCC3)[nH]c1=O	·	58	·
C=CCn1c(SCC(=O)/C(C#N)=C(\C)N)nnc1C1CCCCC1	-6	-4	·
CCCC[C@H]1C2=C3[C@@H](CC(C(=O)OC)=C[C@@H](C(=O)OC)[C@H]3C(C)(C)C2=O)n2c(=O)n(-c3ccccc3)c(=O)n21	·	9	·
OCc1nc2ccccc2n1CC(O)Cn1ccc2ccccc21 (configuration not stated)	-9	10	·
COc1ccc2c(C)cc(=O)oc2c1C	-10	-4	·
COc1ccc(S(=O)(=O)N(CCc2ccccc2)CC(=O)O)cc1	·	6	·
Cc1cc(NC(=O)c2ccc3c(c2)C(=O)N(C2CCCCC2)C3=O)no1	64*	4	25
COc1cccc2cc(C(C)=O)c(=O)oc12	-3	7	·
CCOC(=O)c1c(-c2cccs2)csc1NC(=O)CC(C)C	·	-19	·
CC1(C)Cc2c(c(N3CCOCC3)nc3sc(C(=O)N4CCCCC4)c(N)c23)CO1	72*	-40	41
N#Cc1cc2c(nc1SCC(=O)N1CCOCC1)CCCCC2	·	-12	·
Cc1ccc(CN2[C@@H](CC(C)C)COCCS2(=O)=O)cc1	·	-7	·
CS/C(=N\S(=O)(=O)c1cccs1)NC(=O)CSc1nc2ccccc2s1	73*	-15	35
CNC(=O)ON(C(=O)NC)C1N(C)C(=S)SC1(C)C (configuration not stated)	25	9	·
Cc1ccc(-n2c(C)cc(/C=c3/sc4nc5ccccc5n4c3=O)c2C)cc1	·	10	·
Cc1cccc(NC(=O)CSc2nc3ccccc3o2)c1	·	-13	·
